ELG1 repair inh = ELG1-dependent DNA repair inhibition; HEK293T ELG1-luciferase reporter, luminescence, 16 h; DNA damage induced by 5-fluorouridine; Potency, µM (highest dose often 46.1 µM), hits mostly inhibitors; 330,000 tested, 2.3% active; AID 504467; also: nearly all actives have a fitted effect of over 55% in size
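DMSO vehicle served as the neutral condition. Each well held 2,000 cells given 5-fluorouridine plus compound; after 16 hr at 37 °C/5% CO2, ONE-Glo was added and luciferase measured 30 min later.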
KB-3-1 tox = KB-3-1 parental cell cytotoxicity | KB-3-1 viability, CellTiter-Glo ATP luminescence, 72 h | Potency, µM (series often up to 46.1 µM), most hits filed as cytotoxic | 400,000 tested, 1.4% active | AID 1347075; also: nearly all actives have a fitted effect of over 60% in size
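Cytotoxicity in the drug-sensitive parental line KB-3-1 was scored as loss of CellTiter-Glo luminescence following 72 h incubation with compound. Values come from curve fitting of normalized concentration-response data.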
MCF10A rereplic = DNA re-replication induction in MCF 10a cells | Potency, µM (series often up to 46.1 µM), actives largely listed as activators | MCF 10A DNA re-replication, Hoechst nuclear intensity, 48 h | 350,000 tested, 2.9% active; also: nearly all actives have a fitted effect of over 50% in size
SW480 rereplic = induces DNA re-replication in SW480 colon adenocarcinoma cells; SW480 DNA re-replication, Hoechst DNA content imaging, 48 h; Potency, µM (top dose mostly 46.1 µM), most hits filed as activators; 340,000 tested, 1.8% active; also: nearly all actives have a fitted effect of over 55% in size
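First, 250 cells per well were seeded. Next, compound or vehicle (23 nL) was pinned in, plates sat 48 hr at 37 C. Finally Hoechst was added for 40 min before fluorescence scanning.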
KB-V1 cytotox = kills drug-selected multidrug resistant KB-V1 cells | KB-V1 MDR cells viability, CellTiter-Glo, 72 h | 400,000 tested, 3.4% active | Potency, µM (highest dose often 46.1 µM), usual class: cytotoxic; also: nearly all actives have a fitted effect of over 60% in size
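Cells of the MDR subline KB-V1 are plated, dosed with compound at multiple concentrations, and incubated 72 h at 37 degrees C; CellTiter-Glo is then added and luminescence read after 10 min.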
Large screens that a line does not name were inactive. Only some compounds are listed: those with a hit (about 8.1% of all), similar ones and a draw of the others. Calls follow the shape of the dose curve; as a rule, active = well fitted curve in the direction sought with a large enough effect; inconclusive = small, poorly fitted or top-dose-only effect, or another doubt; inactive = no such curve, though single readings can be large; an effect the other way counts as inactive or inconclusive.

Cc1ccc(C(=O)c2cc(C)sc2N)cc1	none
COc1cccc(N/C(C)=C/C(=O)c2ccc(Br)cc2)c1	ELG1 repair inh inconclusive, MCF10A rereplic 20.6µM
CC(Oc1cccc(Cl)c1)C(=O)Nc1nc(-c2ccccn2)cs1 (stereo not drawn)	ELG1 repair inh inconclusive, KB-3-1 tox inconclusive, SW480 rereplic 6.5µM
CC(C)(C)OC(=O)N1O[C@H]2C[C@@H]1[C@@H]1[C@@H]2N=NN1C12CC3CC(CC(C3)C1)C2	SW480 rereplic 21µM
COc1cc(Cn2c(N)c(C#N)c3nc4ccccc4nc32)cc(OC)c1	ELG1 repair inh inconclusive, MCF10A rereplic 4.6µM, SW480 rereplic 8.2µM
Cc1ccc(S(=O)(=O)N2CCN(C(C)C(=O)Nc3ccccc3-c3ccccc3)CC2)cc1 (stereo not drawn)	KB-V1 cytotox 3.7µM
Cc1cc2nc(-c3ccc(C#N)cc3)c(Cc3cccc(F)c3)n2c(C)c1Br	none (no result: ELG1 repair inh, MCF10A rereplic, SW480 rereplic)
CN(C)S(=O)(=O)c1cc(NC(=O)CSc2nn(-c3ccc(Cl)cc3)c(=S)s2)ccc1Cl	ELG1 repair inh inconclusive, KB-3-1 tox inconclusive, KB-V1 cytotox 16µM
CCOc1ccc(NC(=S)c2ccncc2)cc1	KB-3-1 tox 23.1µM, KB-V1 cytotox 20.6µM
COc1ccc(N2C[C@H](CSC)[C@@H](CC(=O)Nc3ccc(Br)cc3)C2=O)cc1	KB-V1 cytotox 8.2µM (no result: ELG1 repair inh, MCF10A rereplic, SW480 rereplic)
C=CCn1c(COc2ccc3c(c2)CCCC3)nnc1SCC(=O)Nc1cccc(SC)c1	KB-3-1 tox inconclusive, KB-V1 cytotox 15µM
CCCCCCn1c(SCCCC)nc2c1c(=O)[nH]c(=O)n2C	none
CC(C)(CNC(=O)c1cccc(S(=O)(=O)Nc2ccc(SC(F)F)cc2)c1)N1CCOCC1	KB-V1 cytotox inconclusive (no result: ELG1 repair inh)
COc1cccc(NC(CNS(=O)(=O)c2ccc(Cl)cc2)c2ccccc2)c1 (stereo not drawn)	KB-3-1 tox 18µM (no result: ELG1 repair inh, MCF10A rereplic, SW480 rereplic)
O=C(CN1C(=O)CCSc2ccccc21)Nc1ccc2c(c1)OCO2	ELG1 repair inh inconclusive, KB-V1 cytotox 18µM
OCCN1CCN(c2ncnc3c2c(-c2ccccc2)cn3-c2ccc(Br)cc2)CC1	MCF10A rereplic inconclusive, KB-V1 cytotox inconclusive
CCOC(=O)c1cnc2c(OC)cccc2c1N1CCN(c2ccccc2F)CC1	none (no result: ELG1 repair inh, MCF10A rereplic, SW480 rereplic)
COc1ccc(C2CC(c3ccccc3)=NN2C(=O)CCC(=O)O)cc1 (stereo not drawn)	none
COc1ccc(C(=O)Nc2ccccc2C(=O)Nc2ccccn2)cc1	ELG1 repair inh inconclusive, MCF10A rereplic inconclusive, SW480 rereplic inconclusive
N#Cc1cccc(C#N)c1N1CCC(C#N)CC1	none
O=c1cc2c(=O)oc3cc(O)c(O)oc3c2c(O)c1O	KB-V1 cytotox inconclusive
O=C(NCCCCCCNC(=O)c1ccc(Br)s1)c1ccc(Br)s1	KB-3-1 tox inconclusive, KB-V1 cytotox 3.26µM
Cc1ccc(NC(=O)COC(=O)c2cccc3c2C(=O)c2ccccc2C3=O)c(C)c1	ELG1 repair inh 10µM, MCF10A rereplic inconclusive, SW480 rereplic inconclusive, KB-V1 cytotox inconclusive
CC(NC(=O)[C@H](Cc1c[nH]c2ccccc12)NC(=O)[C@@H]1Cc2ccccc2CN1)c1ccccc1 (stereo partly drawn)	none
Cc1ccc(S(=O)(=O)/N=C(\N)Nc2nc(C)c3cc(C)ccc3n2)cc1	KB-V1 cytotox 14.6µM
OC[C@@H]1CN(Cc2cccc(C(F)(F)F)c2)C[C@H](n2cnc3c(NC4CC4)ncnc32)O1	none (no result: ELG1 repair inh, MCF10A rereplic, SW480 rereplic)
CCOC(=O)C1=C(O)CSC1=Nc1cccc2ccccc12	KB-V1 cytotox 23.1µM
CCCc1ccc(S(=O)(=O)N2CCN(C(C)C(=O)NCc3ccc(OC)cc3)CC2)cc1 (stereo not drawn)	ELG1 repair inh inconclusive, KB-V1 cytotox inconclusive
NS(=O)(=O)c1cccc(NC(=O)CSc2nn(-c3ccccc3)c(=S)s2)c1	ELG1 repair inh inconclusive
N#Cc1c(N)nc2c(c1N)CC(CCl)O2 (stereo not drawn)	ELG1 repair inh inconclusive
Cc1ccc(Sc2c([N+](=O)[O-])c(C)nn2C)cc1	MCF10A rereplic inconclusive
CCOC(=O)c1cc(C(C)(C)C)oc1CNC(=O)c1c(C)oc2c1CCCC2	ELG1 repair inh inconclusive, MCF10A rereplic 21µM
CS(=O)(=O)/C(C#N)=C/c1c(-c2ccccc2)nc2n1CCS2	none
Cc1ccc(N=c2c([N+](=O)[O-])nn(-c3ccccc3)n2O)c(C)c1	ELG1 repair inh inconclusive, KB-3-1 tox inconclusive, MCF10A rereplic 10µM, SW480 rereplic inconclusive
O=C(c1cccc(N2C(=O)c3ccccc3C2=O)c1)N1CCCCCC1	none
CC(/C=C/c1ccc(O)cc1)=NNc1ccccc1	MCF10A rereplic 23µM, SW480 rereplic inconclusive (no result: ELG1 repair inh)
CC(C)(C)C(=O)Nc1ccc(C(=O)CSc2nnc(C3CC3)n2C2CC2)cc1	none
COC(=O)C1CCN(S(=O)(=O)CCNC(=O)c2cccc(OC)c2)CC1	ELG1 repair inh inconclusive
CCN(CC(=O)Nc1ccc(NC(C)=O)cc1)C(=O)c1oc2c(ccc3ccccc32)c1C	ELG1 repair inh inconclusive, MCF10A rereplic inconclusive
C=CCn1c(SCC(C)=O)nnc1-c1cc(-c2ccccc2)sc1N	ELG1 repair inh 25.9µM, KB-V1 cytotox 18.4µM
CC(=O)OC1CCC2C3CCc4cc(O)ccc4C3CCC12C (stereo not drawn)	MCF10A rereplic inconclusive, SW480 rereplic inconclusive, KB-V1 cytotox 18µM (no result: ELG1 repair inh)
COc1ccc(OCC(=O)Nc2ccc3c(c2)nc(CCN2CCC(C)CC2)n3C)cc1	none
CCN(CC)S(=O)(=O)c1ccc(NC(=O)COc2c(OC)cccc2OC)cc1	ELG1 repair inh inconclusive
N#Cc1cc2c(nc1SCC(=O)NCc1ccc3c(c1)OCO3)CCCCC2	MCF10A rereplic inconclusive, KB-V1 cytotox 13µM
COc1ccc(/C=N/Nc2ncnc3sc4c(c23)CCCC4)cc1OC	KB-3-1 tox 18µM, MCF10A rereplic inconclusive, SW480 rereplic inconclusive, KB-V1 cytotox inconclusive
COc1ccc(-n2nnnc2-c2cccc(OC)c2)cc1	KB-3-1 tox 1.03µM, MCF10A rereplic 4.11µM, SW480 rereplic 3.26µM, KB-V1 cytotox 1.16µM
Cc1[nH]c2ccccc2c1-c1csc(N)n1	none
COc1ccc(C(CC(=O)O)N2Cc3ccccc3C2=O)cc1 (stereo not drawn)	KB-3-1 tox inconclusive
COc1ccc(-n2c(C)cc(C(=O)CCl)c2C)cc1	KB-3-1 tox 6.5µM, MCF10A rereplic 6.5µM, SW480 rereplic 2.6µM, KB-V1 cytotox inconclusive
Cc1ccc(NC(=O)COc2cccc(Oc3ccccc3)c2)cc1S(=O)(=O)N1CCOCC1	ELG1 repair inh inconclusive, KB-3-1 tox 16µM, KB-V1 cytotox 12µM

Bioassay records as filed in PubChem BioAssay.
